The campaign covered roughly 310,000 compounds. About 2,200 (0.71%) showed an effect of 50% or more. Effects have a minus sign here. The sample as a whole holds a higher share of strong results than the screen did.
These compounds were tested against human ether-à-go-go-related gene (hERG) potassium channel (human, UniProt Q12809) (assay: primary screen, population patch clamp on CHO cells stably expressing hERG; higher = less effect of the substance).
Chain of human ether-à-go-go-related gene (hERG) potassium channel (Q12809 whole entry, looked up): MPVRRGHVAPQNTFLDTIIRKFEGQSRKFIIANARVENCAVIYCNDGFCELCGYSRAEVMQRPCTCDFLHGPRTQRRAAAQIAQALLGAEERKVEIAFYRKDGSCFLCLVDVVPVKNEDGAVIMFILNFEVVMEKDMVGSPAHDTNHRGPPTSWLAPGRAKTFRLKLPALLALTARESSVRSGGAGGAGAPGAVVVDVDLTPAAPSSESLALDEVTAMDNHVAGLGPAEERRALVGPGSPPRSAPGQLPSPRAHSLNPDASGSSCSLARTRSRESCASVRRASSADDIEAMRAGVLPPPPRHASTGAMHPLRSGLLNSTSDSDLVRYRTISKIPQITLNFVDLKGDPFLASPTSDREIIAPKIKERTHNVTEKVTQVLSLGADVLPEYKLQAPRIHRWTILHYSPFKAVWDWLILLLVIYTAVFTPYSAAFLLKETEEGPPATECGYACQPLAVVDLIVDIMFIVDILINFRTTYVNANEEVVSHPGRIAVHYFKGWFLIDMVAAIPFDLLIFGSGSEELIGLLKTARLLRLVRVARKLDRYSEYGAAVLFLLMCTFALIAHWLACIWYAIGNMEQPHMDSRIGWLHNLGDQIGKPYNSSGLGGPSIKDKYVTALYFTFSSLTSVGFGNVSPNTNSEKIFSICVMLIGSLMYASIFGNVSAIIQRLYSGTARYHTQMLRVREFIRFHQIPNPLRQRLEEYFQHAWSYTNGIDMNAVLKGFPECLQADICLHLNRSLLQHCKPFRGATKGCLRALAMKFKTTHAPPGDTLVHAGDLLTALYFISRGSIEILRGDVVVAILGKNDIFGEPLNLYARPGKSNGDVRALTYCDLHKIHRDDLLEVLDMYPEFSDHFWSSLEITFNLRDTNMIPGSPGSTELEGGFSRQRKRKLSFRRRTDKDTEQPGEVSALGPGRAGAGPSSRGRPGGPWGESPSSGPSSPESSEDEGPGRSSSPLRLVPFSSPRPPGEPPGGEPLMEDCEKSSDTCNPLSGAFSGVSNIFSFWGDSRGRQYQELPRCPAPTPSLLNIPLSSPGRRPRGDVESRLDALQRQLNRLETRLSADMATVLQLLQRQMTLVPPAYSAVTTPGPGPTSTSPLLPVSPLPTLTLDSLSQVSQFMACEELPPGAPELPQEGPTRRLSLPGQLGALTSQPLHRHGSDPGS

SMILES	hERG current change (%, negative = inhibition) at 1uM
CCc1ccc(NC(=O)Nc2cccs2)cc1	21.2%
CCCCC(c1nnnn1C1CCCC1)N1CCN(C2CCCCC2)CC1 (centres unmarked)	-63.1%
O=C(Cc1coc2cc3c(cc12)CCC3)NC1CCCCCCC1	0.112%
CC(=O)Nc1cc2c3c(c1)CCN3C(=O)CC2	22.9%
CC(=O)Nc1ccc(CN(C)CC2CCCN(CCc3cccc(C(F)(F)F)c3)C2)cc1 (centres unmarked)	-18.4%
Cc1ccc2nc(SCC(=O)NCc3ccco3)nc(=O)n2c1	11.3%
CCOc1ccccc1OCCOCCN1CC(C)OC(C)C1 (centres unmarked)	2.22%
COc1ccc(NC(=O)c2cc([N+](=O)[O-])ccc2NC(=O)CNCc2ccccn2)c(OC)c1	9.51%
COc1ccc(C(=O)NC2CC2)cc1OC1CCN(C(C)CSC)CC1 (centres unmarked)	-54.2%
Cc1cccc(-c2nnc(SCc3ccc(C#N)cc3)n2Cc2ccco2)c1	-44%
Cc1ccc(S(=O)(=O)Nc2ccc3c(c2)nc(CN2CCCC2)n3C)cc1	-9.18%
COc1ccc(-c2noc(CSc3nc4ccccc4c(=O)n3-c3ccccc3)n2)cc1	1.58%
Br.COc1ccc(C2=CSC3=NCCN23)cc1OC	7.66%
COc1ccc(NS(=O)(=O)NC(=O)c2c[nH]c3ccccc23)cc1	9.58%
Clc1ccc(CN2CCC(c3nc4ccc(Cl)cc4[nH]3)CC2)cc1	-78.7%
Cc1sc2ncnc(SCC(=O)N3CCN(C(=O)c4ccco4)CC3)c2c1C	-67.3%
Cc1cccc(-n2c(/C=C/c3ccc([N+](=O)[O-])o3)nc3ccccc3c2=O)c1	2.06%
O=C(CN1CCN(Cc2ccc3c(c2)OCO3)CC1)Nc1ccc(N2CCOCC2)cc1	8.8%
CC(C)Oc1cccc(C(=O)C2CCCN(Cc3ccc(Oc4ncccn4)cc3)C2)c1 (centres unmarked)	-7.28%
CC(COc1ccccc1)N1CCC(CO)(Cc2ccccc2)CC1 (centres unmarked)	-13.3%
O=C(NCc1cccs1)c1cc(S(=O)(=O)N2CCOCC2)c(Cl)cc1Cl	-78.4%
COC(=O)c1ccc(NC(=O)CN2CCN(S(=O)(=O)c3cc(Cl)ccc3OC)CC2)cc1	10.2%

SMILES	hERG current change (%, negative = inhibition) at 1uM
CCOC(=O)c1c(CN2CCCCC2)n(C)c2cc(Br)c(O)cc12	-68.8%
Cl.Fc1ccc(CN2C3=NCCCN3c3ccccc32)cc1	-32.8%
COc1ccc(C(=O)NCc2nnc(SCC(=O)NCc3ccco3)o2)cc1OC	14.2%
CCCC(=O)NC(=S)Nc1ccc(NC(=O)c2cccs2)cc1	-3.11%
CN(C)CCCNCC(=O)Nc1ccc(Cl)cc1C(=O)c1ccccc1.O=C(O)C(=O)O	-21.2%
Cc1cccc(C(=O)NCC(=O)N2CC=C(c3ccccc3)CC2)c1	-1.82%
CC(C)COC(=O)NC1c2ccccc2Oc2ccccc21	-2.38%
CN1CCN(S(=O)(=O)c2cccc(C(=O)Oc3cccc(C#N)c3)c2)CC1	11.8%
O=C(Nc1ccnn1C1CCN(Cc2ccccc2F)CC1)C1CCCC1	-6.15%
O=S(=O)(c1cccs1)N1CN(C2CCCCC2)c2nc3ccccc3nc21	0.376%
CC(C)(C)NCC(O)(c1ccc(Cl)cc1)c1ccc(Cl)cc1	13%
N=c1c2c(ncn1Cc1ccco1)Oc1c(ccc3ccccc13)C2c1ccccc1 (centres unmarked)	1.59%
COc1ccccc1C(=O)N/C(=C\c1cn(C)c2ccccc12)C(=O)NCCCn1ccnc1	12.2%
CCOC(=O)c1cnc(N2CCN(C(=O)OCC)CC2)[nH]c1=O	13.9%
Cc1cc(C)c(CN2CCCC(CNC(=O)c3ccc(F)cc3)C2)c(-n2cccn2)c1 (centres unmarked)	-85.4%
Cc1cc(CNC(=O)CC2C(=O)NCCN2CC(C)(C)C)nn1C (centres unmarked)	10.4%
COc1ccc(C2(C#N)CCC(=O)N2c2ccccc2)cc1 (centres unmarked)	8.4%
O=C(CC1CCCCC1)c1c(O)c2ccccc2oc1=O	-4.69%
COc1ccccc1/C=C(/C(=O)OCC(=O)Nc1ccc(N(C)C)cc1)c1ccccc1	9.09%
CC(NC(=O)CSCc1ccc(Br)cc1)c1ccccc1 (centres unmarked)	9.08%
O=S(=O)(NC1CCC(NS(=O)(=O)c2c(F)cccc2F)CC1)c1ccc2c(c1)OCCO2 (centres unmarked)	10.7%
CCCc1cc(=O)oc2c(C)c(OCC(=O)NCCCn3ccnc3)ccc12	-70%

SMILES	hERG current change (%, negative = inhibition) at 1uM
O=C(N1CCN(CCO)CC1)N1c2ccccc2C=Cc2ccccc21	13%
CCCn1c(=N)n(CC(O)c2ccco2)c2ccccc21.Cl (centres unmarked)	-13.8%
CC(C)c1ccc(O)c(CN2CCN(c3ccccc3)CC2)c1	10.3%
CCN1CCN(c2ccc(S(=O)(=O)N3CCCCC3)cc2NC(=O)/C=C/c2ccc([N+](=O)[O-])cc2)CC1	6.53%
CC(C)CC(=O)Nc1ccc(C(=O)NNC(=O)C(c2ccccc2)c2ccccc2)cc1	12.2%
COc1ccccc1C1CCN(Cc2ccc(Cl)c(Cl)c2)CC1	10.4%
OCCC1CN(Cc2ccc(-n3cccn3)cc2)CCN1Cc1ccccc1 (centres unmarked)	-28.5%
CCCCNC(=O)/C(=C/c1ccccc1)NC(C)=O	1.06%
COc1ccc(-c2[nH]ncc2CN2CCCC(C(=O)c3cccc(OC)c3)C2)cc1 (centres unmarked)	-29.5%
CCCCC(=O)Nc1ccc2c(c1)nc(CN1CCN(C(=O)OCC)CC1)n2C	13.1%
COc1ccc(C(=O)C2CCN(C(=S)Nc3ccc(F)cc3)CC2)cc1	-6.05%
COCCNc1c(-c2cc3ccc(C)c(C)c3[nH]c2=O)nc2ccccn12	-77%
Cc1cccc(OCCSCc2nc3ccccc3[nH]2)c1	12.1%
N=c1c(S(=O)(=O)c2ccc(Br)cc2)cc2c(=O)n3ccccc3nc2n1C1CCCC1	14.3%
COc1ccc(CCNC(=O)CSc2nc3c(c(=O)n(C)c(=O)n3C)n2C(C)C)cc1OC	-14.5%
C[C@@H](C(=O)Nc1ccc2ccccc2c1)[C@@H]1C[C@@]1(C)[C@@H](NC(=O)OCc1ccccc1)c1ccccc1	14.3%
CC1(C)Cc2c(cnn2-c2ccc(F)cc2)C(NC(=O)c2ccoc2)C1 (centres unmarked)	-95.7%
CCCCn1c(=NC(=O)c2ccco2)c(C(=O)OCC)cc2c(=O)n3cccc(C)c3nc21	-16.5%
Cc1cc(C)c2cc(CN(CCO)C(=O)Nc3ccc(Cl)cc3)c(=O)[nH]c2c1	3.03%
Cc1cc(NC(=O)CCN2CCN(Cc3ccccc3)CC2)ccc1Br.Cl	7.35%
Cl.OC(COC(c1ccc(Cl)cc1)c1ccc(Cl)cc1)CN1CCN(c2ccccn2)CC1 (centres unmarked)	-79.7%
O=C(c1ccc(F)cc1)C1CCN(Cc2cn[nH]c2-c2ccccc2)CC1	-84.2%

SMILES	hERG current change (%, negative = inhibition) at 1uM
Cc1ccc2c(c1)NC(=O)C(CC(=O)NCCCN1CCc3ccccc3C1)O2 (centres unmarked)	-58.5%
Cc1ccc2nc(SCC(=O)N/N=C/c3ccco3)cc(C)c2c1	9.47%
O=C(Nc1cccc(F)c1)Nc1ccccn1	16%
NC(=O)NC(c1ccc(Cl)cc1)c1ccccc1Cl (centres unmarked)	7.43%
CS(=O)(=O)N1CCc2cc(C(=O)Nc3ccc(COCC(F)(F)F)cc3)ccc21	10.4%
O=C(CSc1nc2ccccc2c(=O)n1Cc1ccco1)NCCN1C(=O)CSC1=O	-56%
CCc1ccc(CN(C)C(=O)c2cc(COc3cccc(C(F)(F)F)c3)on2)nc1	6.84%
O=C(COc1ccc(-n2cnnn2)cc1)N1CCN(c2ccc(F)cc2)CC1	-60.3%
CCN(Cc1ccncc1)C(=O)c1cc(COc2c(F)cccc2F)on1	-8.09%
CCOc1ccc(N2CC(C(=O)N3CCN(c4ccccn4)CC3)CC2=O)cc1 (centres unmarked)	-9.35%
CCN(CC)CCN(C(=O)c1ccc(C(=O)c2ccccc2)cc1)c1nc2c(OC)cccc2s1.Cl	-33%
CCC(C)NC(=O)C(=O)NCc1ccncc1 (centres unmarked)	10.8%
O=C(Nc1ccc(Cl)cc1)Nc1nnc(Cc2ccc([N+](=O)[O-])cc2)s1	13.9%
Cc1ccc(C(=O)c2coc3cc([N+](=O)[O-])c(O)c([N+](=O)[O-])c23)cc1	7.26%
O=C(CN1C(=O)C2CCCCN2C(=O)c2ccccc21)N1CCCc2ccccc21 (centres unmarked)	15.1%
Cc1cccc(C(=O)Nc2cccc3cccnc23)c1	17.4%
Cn1c(CCN2CCCCC2)nc2cc(NC(=O)COc3ccc(Cl)cc3)ccc21	-89.6%
COc1ccccc1C(=O)Nc1ccc2nc3n(c(=O)c2c1)CCCC3	-2.02%
CN(C)C(=O)CCC(=O)N(C)CC1CCCN(CCc2ccc(F)cc2)C1 (centres unmarked)	-0.257%
Cl.O=C(NCCCn1ccnc1)c1ccc(S(=O)(=O)N2CCCCCC2)cc1	9.74%
